Reference: PubChem BioAssay (NCATS)
Records with an inconclusive call do not appear. Where a call stands in place of a potency, no number is given. A number with no mark means an inactive call. The source made the active and inactive calls. Calls follow the shape of the dose curve; as a rule, active = well fitted curve in the direction sought with a large enough effect; inconclusive = small, poorly fitted or top-dose-only effect, or another doubt; inactive = no such curve, though single readings can be large; an effect the other way counts as inactive or inconclusive. Where a SMILES comes first, the peptide text is derived from it.

Columns and labels:
[1] = system: Zika virus NS2B-NS3 protease (linked construct); assay: Confirmatory screen NINDS AMC qHTS for Zika virus inhibitors (AID 1347152); also: nearly all actives have a fitted effect of over 70% in size; also: potency is read from the fitted curve at half-maximal effect;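 as to activity change, negative = inhibition: AMC fluorescence gain from cleaved Bz-Nle-KRR-AMC substrate over 15 min; top concentration of the series differs between compounds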
Procedure, shortened: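 Linked NS2B-NS3 protease, 1 nM, in 10 mM Tris-HCl pH 8.0, 0.01% Tween 20; compounds preincubated 15 min at room temperature. Nle-KRR-AMC 10 microM (Km 18.3 µM); 15-min fluorescence change (340/450 nm) fitted to 4-parameter Hill.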

[2] = Confirmatory screen GU Rhodamine qHTS for Zika virus inhibitors qHTS (AID 1347157); also: potency is read from the fitted curve at half-maximal effect; nearly all actives have a fitted effect of over 70% in size
Procedure, shortened: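 Buffer 10 mM Tris-HCl pH 8.0, 0.01% Tween 20. Unlinked protease 25 nM; compound preincubation 15 min, RT, protected from light. Substrate Rhod110, 1.5 microM; ~15% conversion in 15 min.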

[3] = system: Zika virus NS2B-NS3 protease (unlinked complex); assay: Primary screen GU Rhodamine qHTS for Zika virus inhibitors: Unlinked NS2B-NS3 protease assay (AID 1347159); also: nearly all actives have a fitted effect of over 60% in size; also: potency is read from the fitted curve at half-maximal effect
Procedure, shortened: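 Noncovalent NS2B hydrophilic domain–NS3 protease domain complex (25 nM) preincubated 15 min at room temperature with compounds (up to 114 microM) in 10 mM Tris-HCl pH 8.0, 0.01% Tween 20; 1.5 microM Rhodamine110 substrate added, fluorescence change over 15 min fitted to Hill equation.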

[4] = system: Zika virus NS2B-NS3 protease (linked construct); assay: Primary screen NINDS Rhodamine qHTS for Zika virus inhibitors (AID 1347160); also: nearly all actives have a fitted effect of over 55% in size; also: potency is read from the fitted curve at half-maximal effect
Procedure, shortened: (§1)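 Purified linked NS2B-NS3 protease (NS2B hydrophilic domain joined to NS3 protease by flexible linker), 25 nM in 10 mM Tris-HCl pH 8.0, 0.01% Tween 20. Compounds titrated, 15 min preincubation at room temperature; 1.5 microM Rhodamine110 substrate, FITC fluorescence change over 15 min.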

[5] = Confirmatory screen NINDS Rhodamine qHTS for Zika virus inhibitors (AID 1347161); also: potency is read from the fitted curve at half-maximal effect; nearly all actives have a fitted effect of over 60% in size
Procedure, shortened: as §1

[6] = Vero cells viability qHTS for Zika virus inhibitors (AID 1347167)
Procedure, shortened: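 Cells seeded at 2.5 x 10^5 cells/mL in DMEM with 4% FBS and attached overnight at 37 degrees C, then exposed to compound for 24 to 48 hours. Viability read as ATP content by CellTiter Glo luminescence.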

[7] = system: Zika virus NS2B-NS3 protease (unlinked complex); assay: Confirmatory screen GU AMC qHTS for Zika virus inhibitors (AID 1347153);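 also: enzyme at 25 nM with substrate at 10 µM below its Km of 18.3 µM; potency is read from the fitted curve at half-maximal effect; nearly all actives have a fitted effect of over 70% in size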
Procedure, shortened: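 Noncovalent NS2B hydrophilic domain/NS3 protease complex (25 nM) in 10 mM Tris-HCl pH 8.0, 0.01% Tween 20 was preincubated 15 min at room temperature with compounds. Then 10 µM AMC substrate (Km 18.3 µM) was added; fluorescence was read over 15 min and fitted to a 4-parameter Hill equation.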

[8] = system: Zika virus NS2B-NS3 protease (linked); assay: 384 well plate NINDS AMC confirmatory qHTS for Zika virus inhibitors (AID 1347163); also: potency is read from the fitted curve at half-maximal effect; nearly all actives have a fitted effect of over 50% in size
Procedure, shortened: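 Linked NS2B-NS3 protease (final 5 nM, 30 nM or 60 nM) was preincubated with compounds (final up to 1 mM) for ~15 minutes. Ac-VKTGKR-AMC substrate (final 30 microM) then reacted for 25 minutes at room temperature in the dark. Fluorescence (ex 355/em 460 nm) was normalized to no-enzyme and no-inhibitor controls.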

In the case of `C/C(=C\CCC(C)CCO)C(=O)OC[C@H]1O[C@@H](O[C@@H]2OC=C(C(=O)O)[C@H]3CC[C@](C)(O)[C@@H]23)C(O)[C@@H](O)C1O` (stereo partly drawn), the Potency [1] is reported as 13.6 µM (active), the Potency [2] is reported as 4.29 µM (active) and the Potency [3] is reported as 7.94 µM (active). For the same compound, the Potency [4] was 5.62 µM (active), the Potency [5] was 2.15 µM (active) and the outcome [6] was “inactive”.
With `O=C(O)CC1CCC(c2ccc(-c3ccc(Nc4ccc(C(F)(F)F)nc4)cn3)cc2)CC1` (stereo not drawn) the Potency [7] was 44.1 µM (active), the Potency [2] was 4.41 µM (active) and the Potency [3] was 6.31 µM (active). The Potency [4] was 10 µM (active), the Potency [5] was 4.41 µM (active) and the outcome [6] was “inactive”.
In the case of `Cc1ccc([C@@H]2CC=C(C(=O)O)[C@H](c3ccc(C(C)(C)C)cc3)N2S(=O)(=O)c2ccc(C)cc2)cc1`, the Potency [1] is reported as 15.6 µM (active), the Potency [7] is reported as 19.7 µM (active) and the Potency [2] is reported as 3.12 µM (active). For the same compound, the Potency [3] was 2.51 µM (active), the Potency [4] was 2.24 µM (active) and the Potency [5] was 2.78 µM (active). For the same compound, the Potency [8] was 3.55 µM (active) and the outcome [6] was “inactive”.
In the case of `CC1C(O)C(O)C2C(C(=O)OCCc3ccc(O)cc3)=COC(O[C@@H]3O[C@H](CO)[C@@H](O)[C@H](O)[C@H]3O)C12` (stereo partly drawn), the Potency [1] is reported as “inactive”, the Potency [2] is reported as 8.57 µM (active) and the Potency [4] is reported as 8.91 µM (active). The Potency [5] was 15.2 µM (active) and the outcome [6] was “inactive”.
In the case of `COc1cc(CCCO)ccc1O[C@@H]1O[C@H](CO)[C@@H](O)[C@H](O)[C@H]1O`, the Potency [2] is reported as 34.3 µM (active), the Potency [3] is reported as “inactive” and the Potency [5] is reported as 34.3 µM (active).
With `CC(C)CC(c1c(O)c(C=O)c(O)c(C=O)c1O)C1CCC(C)(O)C2CC(C(C)(C)O)CCC12C` (stereo not drawn) the Potency [4] was 5.01 µM (active), the Potency [8] was 50.1 µM (active) and the outcome [6] was “inactive”.
For `CC1(C)CC[C@]2(C(=O)O)CC[C@]3(C)C(=CCC4[C@@]5(C)CC[C@H](O[C@@H]6O[C@H](C(=O)O)[C@@H](O)[C@H](O)[C@H]6O)C(C)(C)C5CC[C@]43C)C2C1` (stereo partly drawn), the Potency [4] was “inactive”.
For `COc1cc(C(C)=O)ccc1O[C@@H]1O[C@H](CO)[C@@H](O)[C@H](O)[C@H]1O`, the Potency [3] was “inactive” and the Potency [4] was “inactive”.
In the case of `CC(=O)OC1C(CO)OC(O[C@H]2[C@H](OC(=O)[C@]34CCC(C)(C)C[C@H]3C3=CCC5[C@@]6(C)CC[C@H](O[C@@H]7O[C@H](C(=O)O)[C@@H](O)[C@H](O[C@@H]8OC[C@@H](O)[C@H](O)[C@H]8O)[C@H]7O[C@@H]7O[C@H](CO)[C@H](O)[C@H](O)[C@H]7O)[C@@](C)(C=O)C6CC[C@@]5(C)[C@]3(C)C[C@H]4O)O[C@H](C)[C@H](OC3OC(C)C(OC4OCC(O)C(O)C4O)C(O)C3O)[C@@H]2O)C(O)C1O` (stereo partly drawn), the activity change, negative = inhibition [3] is reported as 21.3% [at 19.1 µM] and the Potency [4] is reported as “inactive”.
For `CC1(C)[C@@H]2CC=C(CO[C@@H]3O[C@H](CO[C@@H]4OC[C@H](O)[C@H](O)[C@H]4O)[C@@H](O)[C@H](O)[C@H]3O)[C@H]1C2`, the Potency [3] was “inactive” and the Potency [4] was “inactive”.
In the case of `CC(O)C1NC(=O)C2CCCN2C1=O` (stereo not drawn), the Potency [3] is reported as “inactive” and the Potency [4] is reported as “inactive”.
With `O=C(O)C(Cc1ccccc1)NC(=O)C1CCCN1` (stereo not drawn) (H-Pro-Phe-OH; configuration not given here) the Potency [3] was “inactive” and the Potency [4] was “inactive”.
For `CC1(C)CC[C@]2(C(=O)O)CC[C@]3(C)C(=CCC4[C@@]5(C)CC[C@H](O[C@@H]6O[C@H](C(=O)O)[C@@H](O)[C@H](O[C@@H]7O[C@H](CO)[C@H](O)[C@H](O)[C@H]7O)[C@H]6O[C@@H]6O[C@H](CO)[C@@H](O)[C@H](O)[C@H]6O)C(C)(C)C5CC[C@]43C)[C@@H]2C1` (stereo partly drawn), the Potency [3] was 5.62 µM (active) and the Potency [4] was “inactive”.
For `N[C@@H](CCNCc1ccc(Cl)cc1)C(=O)N1CCCCC1`, the Potency [3] was “inactive” and the Potency [4] was “inactive”.
For `CC(=O)OC1CC(C(C)(C)O)OC2CCC3(C)OC4=C(C(=O)C=C5C(C)C(OC(C)=O)C6(C)C(C)OC546)C(O)C3C12C` (stereo not drawn), the Potency [3] was “inactive” and the Potency [4] was “inactive”.
For `C/C=C/C1OC2=C(C(=O)OC2(C)O)C(O)C1O` (stereo not drawn), the Potency [3] was “inactive” and the Potency [4] was “inactive”.
In the case of `Cc1cc(C(=O)N2Cc3cnn(C)c3Nc3ccccc32)ccc1CNC(=O)N1CCN(Cc2cc(O)cc(O)c2)CC1`, the Potency [3] is reported as “inactive” and the Potency [4] is reported as “inactive”.
For `CN1CCN(C(=O)c2cc3cc(Cl)ccc3[nH]2)CC1`, the Potency [3] was “inactive” and the Potency [4] was “inactive”.
With `C=C[C@H]1[C@H](O[C@@H]2O[C@H](CO)[C@@H](O)[C@H](O)[C@H]2O)OC=C(C(=O)OC)[C@H]1CC=O` the Potency [3] was “inactive” and the Potency [4] was “inactive”.
With `O=C(NC1CCN(CC(F)(F)F)CC1)c1ccc(-c2cccc(F)c2)nc1` the Potency [3] was “inactive” and the Potency [4] was “inactive”.
